High-throughput results as filed in PubChem BioAssay.
USP8 inh = inhibitors of human USP8 deubiquitinase. P40818. purified USP8, Ub-rhodamine cleavage fluorescence, 30 min. inhibition, % at 20 µM. 4.2% of 47,000 active. AID 1645853
UCHL1 block = human UCHL1 deubiquitinase inhibition; P09936; purified UCHL1, Ub-rhodamine cleavage fluorescence; inhibition, % at 20 µM; 0.2% of 47,000 active
USP7 inh = blocks human USP7 ubiquitin-rhodamine cleavage | inhibition, % at 20 µM | purified USP7, Ub-rhodamine cleavage fluorescence | AID 1645854 | 0.3% of 47,000 active | Q93009
USP10 block = blocks human USP10 ubiquitin-rhodamine cleavage; Q14694; purified USP10, Ub-rhodamine fluorescence, 60 min; inhibition, % at 20 µM; 1.1% of 47,000 active
* = called active by the depositor. The list is not random: actives were taken first. Their share in the collection is about 5%. Cut-off read from the data, not from the text of the source: active = inhibition above about 30%; inactive = the rest.

SMILES	USP8 inh	UCHL1 block	USP7 inh	USP10 block
COc1ccc(CCC(=O)Nc2cc(F)c3nc(N4CCOCC4)ccc3c2)cc1	46.7*	-0.2	-1.0	2.1
O=C(Nc1ccc2c(c1)OCCO2)c1cccc2nc3ccccc3nc12	37.0*	7.6	8.7	0.6
Cc1ccc2c(CN3CCN(c4ccc(O)cc4)CC3)cc(=O)oc2c1C	28.9	-0.8	0.8	10.8
O=C1Cc2cc(S(=O)(=O)N3CCC([C@@H]4NC(=O)N[C@H]5OCCC[C@H]54)CC3)ccc2N1	42.9*	2.4	-4.4	-4.3
Nc1c(-c2nc(-c3ccccc3)cs2)nnn1-c1ccccc1	2.9	3.8	-0.3	1.4
O=C(COc1ccc(N2CC(C(=O)NCc3ccccc3)CC2=O)cc1)Nc1ccccc1Cl (stereo unspecified)	59.4*	-0.3	25.9	49.2*
COc1ccc(CNC(=O)c2ccccc2NC(=O)c2ccc(F)cc2)cc1	18.8	7.1	6.7	1.9
O=C(Cc1ccc(-n2c(=O)c3ccccc3n(CC(=O)Nc3ccc(F)cc3F)c2=O)cc1)NCc1ccco1	15.1	-4.0	-2.3	-7.9
CCOC(=O)c1cc2c(ccn2C)n1CC(=O)N(Cc1ccccc1)c1ccc(F)cc1	38.7*	-7.4	-13.7	-16.4
Cc1nn2c(C)c(C(=O)NCc3ccc4c(c3)OCO4)cnc2c1-c1ccccc1	11.3	-1.6	-2.2	2.1
COc1ccc(Cl)cc1NC(=O)Cn1c(=O)n(CCC(=O)NC2CCCC2)c(=O)c2ccccc21	24.3	2.2	-7.2	42.9*
O=S(=O)(c1ccc2nc(NCc3cccnc3)cnc2c1)N1CCCCC1	-6.2	-11.3	-6.6	-6.1
COc1ccc(Cl)cc1C(=O)NNC(=O)c1cc(-c2ccccc2)n[nH]1	85.1*	-0.1	15.2	40.4*
COc1ccc(NC(=O)c2cccc3[nH]cc(CN4CCSCC4)c23)cc1	60.6*	2.0	-0.5	-0.1
N#Cc1cccc(C(=O)N2CC[C@H]3CO[C@H](CN4CCCC4)[C@H]3C2)c1	-34.7	-4.7	0.1	0.0
O=C(O)c1c(CNC2CCCCC2)c2ccccc2n1Cc1cccc(F)c1	-1.5	-149.6	-144.2	-4.1
Cc1ccc(-n2cc(C(=O)N3CCc4ccccc4C3)nn2)cc1	19.1	-2.1	0.2	0.7
COc1ccccc1NC(=O)CN(Cc1ccccc1)S(=O)(=O)c1ccccc1F	-6.2	1.6	7.7	4.3
Cc1ccc2c(C)nc(Nc3ncc4c(n3)CC(c3ccco3)CC4=O)nc2c1 (stereo unspecified)	60.9*	8.6	11.9	10.4
Cc1ccc2[nH]cc(S(=O)(=O)c3cc(F)cc(F)c3)c(=O)c2c1	98.1*	28.2	36.1*	26.0
O=C(CSc1ccc2nnc(CCNS(=O)(=O)c3ccccc3)n2n1)Nc1ccc(Br)cc1	1.9	3.0	-5.2	-0.3
CC(C)(C)c1nn(-c2ccc(Cl)cc2)c2[nH]c(=O)c(CNCc3ccco3)cc12	65.6*	5.2	-63.1	7.5
Cc1ccc(CN2CC[C@@H]3[C@H]2C(=O)NC[C@H](CCC(=O)N2CCN(c4ccccn4)CC2)N3C)cc1	8.3	0.3	-4.6	-2.8
COc1ccc2c(Cl)c(C(=O)Nc3ccc(S(=O)(=O)N(C)Cc4ccccc4)cc3)sc2c1	2.1	0.6	8.9	42.1*
Cn1cc(C(=O)NCc2cnc(C3(C)CCCCO3)nc2)cn1 (stereo unspecified)	13.3	1.9	2.8	1.1
SMILES	USP8 inh	UCHL1 block	USP7 inh	USP10 block
Cc1nn(C)cc1S(=O)(=O)Nc1cnn(Cc2cccc3ccccc23)c1	85.9*	3.5	0.1	2.0
COc1ccccc1C(=O)NC1CCN(c2ccc(F)cc2)C1=O (stereo unspecified)	14.6	1.0	1.8	0.7
COc1ccc(-c2cc3nc([C@H](C)NC(=O)Cc4cccc(F)c4)nn3cn2)cc1	9.2	37.8*	52.2*	28.8
CC1=C[C@H]2N(c3ccc(C)cc31)[C@H](C(=O)c1cccs1)[C@@H](C(=O)c1ccc(F)cc1)[C@]21C(=O)Nc2ccccc21	77.6*	1.7	7.7	0.8
CCc1ccccc1NC(=O)Cn1c(C)nc2c(c1=O)CCN(Cc1ccccc1)C2	51.5*	-5.7	-7.3	-1.4
CCC(C(=O)C(C)C(O)C(C)CCc1ccc(C)c(O)c1C(=O)O)C1OC(CC)(C2CCC(O)(CC)C(C)O2)CC1C (stereo unspecified)	20.5	4.9	27.7	61.3*
Nc1ncccc1C(=O)N1CC[C@@H]2[C@H]1CCCC(=O)N2Cc1ccc(F)cc1	-2.4	-1.3	-0.9	-4.1
CCN1CCN(c2cc(C)c3cc(NC(=O)c4ccco4)ccc3n2)CC1	47.5*	4.3	1.8	-2.9
Nc1c(-c2nc(-c3ccc4c(c3)OCO4)cs2)nnn1-c1ccccc1	33.6*	2.4	14.0	-1.1
CCOC(=O)c1noc2ncnc(Nc3ccc(N4CCC(C)CC4)cc3)c12	49.7*	-3.8	-4.7	0.6
N#C/C(=C\c1ccc(C(F)(F)F)cc1)c1c[nH]c2ccccc12	4.3	3.1	7.5	-3.5
Cc1nc(-c2cccnc2)nc2c1CC(=O)N2C1CCCC1	37.3*	3.3	-3.5	-0.7
Cc1ccc(NCc2cc3c(C(C)(C)C)nn(-c4ccc(Cl)cc4)c3[nH]c2=O)cc1C	88.2*	-1.0	4.2	8.6
